Compounds with a hit are over-represented: about 15% of the library has one in this group of screens.
HCMV inh – blocks human cytomegalovirus replication | activity change, negative = inhibition, % at 57.5 µM | 4.5% of 410,000 active | HFF cells, HCMV-luciferase reporter, 72 h; active compounds read low; in the data active means activity change below about -60%; inconclusive means no clear call, values can overlap the other calls; inactive means above about -39%; further: on the % scale 0 is the no-effect control and ±100 the full control effect
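Inhibition of viral replication was scored as loss of reporter luminescence in HFFs infected with HCMV-luciferase (MOI 1 PFU/cell) for 72 h; compounds tested at 2 doses, normalized to buffer and Salinomycin controls.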
Sm TGR inh – S. mansoni TGR enzyme inhibition; purified TGR, DTNB reduction, TNB absorbance 405 nm; Potency, µM (doses to about 114 µM), for the others: top-dose activity change, negative = inhibition, usual class: inhibitors; 3% of 360,000 active; Q962Y6; further: potency means the concentration at half of the fitted maximal effect; on the % scale 0 is the no-effect control and ±100 the full control effect; nearly all actives have a fitted effect of over 60% in size
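TGR 20 nM + NADPH 100 uM (dispensed conc.), cpd preinc 15 min RT; start with NADPH (500 uM addition) then DTNB (15 mM addition). Kinetic TNB absorbance, 405 nm filter. Four-parameter Hill fit across titration.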
Pf growth 96h – P. falciparum growth inhibition at 96 hour, primary screen for plastid delayed-death inhibitors; 6.9% of 320,000 active; Potency, µM (series often up to 28.7 µM), for the others: at the highest dose activity change, negative = inhibition, hits mostly inhibitors; P. falciparum luciferase reporter growth, 96 h; further: potency means the concentration at half of the fitted maximal effect; on the % scale 0 is the no-effect control and ±100 the full control effect
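Erythrocytes infected with luciferase-expressing P. falciparum were dispensed at 2% hematocrit and 0.05% parasitemia (final), then incubated with compounds 96 hours at 37 C in 5% CO2. Luminescence after detection reagent addition reported growth.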
Pf growth 48h – inhibits P. falciparum growth in the first generation, 48 h. P. falciparum luciferase growth in erythrocytes, 48 h. Potency, µM (top dose mostly 28.7 µM), for the others: at the top dose activity change, negative = inhibition, hits mostly inhibitors. 5.9% of 310,000 active. AID 504832; further: potency means the concentration at half of the fitted maximal effect; on the % scale 0 is the no-effect control and ±100 the full control effect
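First compound was added to culture medium, then infected red cells at 0.1% parasitemia and 2% hematocrit (final). After incubation at 37 C under 5% CO2, luciferase detection reagent was dispensed and light output recorded.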
SARS PLP yeast – blocks SARS-CoV papain-like protease in a yeast assay; S. cerevisiae expressing SARS-CoV PLpro, growth rescue; Potency, µM (series often up to 32.9 µM), without a hit: top-dose activity, positive = growth rescue, most hits filed as activators; 0.19% of 330,000 active; AID 485353; calls by dose curve; further: potency means the concentration at half of the fitted maximal effect; 0% is about no effect; nearly all actives have a fitted effect of over 55% in size
HCV inh – HCV inhibition; 3.4% of 340,000 active; Potency, µM (highest dose often 41.8 µM), for the others: at the highest dose activity change, negative = inhibition, most hits filed as inhibitors; Huh7.5.1 HCVcc-Cre infection, luciferase reporter, 44 h; further: potency means the concentration at half of the fitted maximal effect; on the % scale 0 is the no-effect control and ±100 the full control effect
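Antiviral activity was scored by luciferase reporter output from cells infected with HCVcc-Cre (~0.5 moi) in presence of compound, 44 h infection period, cells seeded 1,000/well 4 h prior.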
* = called active by the depositor; ? = inconclusive; . = not tested or not shown; [ ] = dose if it differs, or a comment. Unless noted, the call rests on the fitted dose curve; in most records, active means well fitted curve in the direction sought with a large enough effect; inconclusive means small, poorly fitted or top-dose-only effect, or another doubt; inactive means no such curve, though single readings can be large; an effect the other way counts as inactive or inconclusive.

SMILES	HCMV inh	Sm TGR inh	Pf growth 96h	Pf growth 48h	SARS PLP yeast	HCV inh
CCOC(=O)c1c(-n2c(C)cc(/C=C3\C(=O)NC(=O)N(C)C3=O)c2C)sc2c1CCCC2	-34	-31%	3.7µM*	?	?	14µM*
Cc1nc2ccc3nc(NC(=O)c4ccc(S(=O)(=O)N5CCOCC5)cc4)sc3c2s1	9	5%	?	2%	2%	.
CC(=O)C1=C(C)NC(SCC(=O)Nc2nccs2)=C(C#N)C1c1ccccc1Cl (centres undefined)	?	-13%	?	?	-5%	-8%
Cc1ccccc1NC(=O)CNC(=O)Cc1cccc2ccccc12	-22	0%	30%	19%	1%	-2%
O=C(Nc1ccccc1C(=O)NCc1cccnc1)c1ccc(Cl)cc1Cl	-27	5%	-10%	?	6%	9%
CCn1c2ccccc2c2nc3cc(S(=O)(=O)N4CCOCC4)ccc3nc21	.	-33%[11.4 µM]	-78%	.	-8%	10µM*
CC(C)n1ncc2c(C(=O)O)cc(C3CC3)nc21	3	6%	19%	-2%	1%	10%
Cc1ccc(NC(=O)c2cc(S(=O)(=O)N3CCCCC3)ccc2N2CCOCC2)cc1F	6	2%	.	12µM*	29%	-23%
CC(CCc1ccco1)NC(=O)Cn1ncc2c1-c1ccccc1OC2 (centres undefined)	-16	50µM*	6%	-14%	-7%	4%
N#Cc1ccccc1NC(=O)COC(=O)/C=C/c1ccc(S(=O)(=O)N2CCOCC2)cc1	64	.	.	.	2%	12%
COc1ccc(CC(=O)Nc2nc3ccccc3s2)cc1S(=O)(=O)N1CCOCC1	-27	4%	?	?	?	11µM*
COc1ccc(Oc2coc3cc(O)ccc3c2=O)cc1	1	16%	?	30%	-4%	7%
COc1ccc(-n2c(SCC(N)=O)nnc2-c2ccco2)cc1	-37	0%	103%	?	3%	5%
Cc1cc(C(=O)N/N=C/c2ccc(N(C)C)o2)cs1	11	?	0%	-7%	-4%	14%
CN(Cc1nccn1C)C(=O)c1cc(COc2cccc(C(F)(F)F)c2)on1	-16	-23%	9.3µM*	-9%	-2%	?
Brc1ccsc1/C=N/Nc1ccccc1	32	.	.	.	.	-8%
C[C@H]1CN([C@@H](C)CO)C(=O)CCCn2nncc2CO[C@@H]1CN(C)S(=O)(=O)c1ccc(-c2ccccc2)cc1	18	.	.	.	.	.
CSc1ccc(C2C(C(=O)c3ccco3)=C(O)C(=O)N2c2nnc(SC)s2)cc1 (centres undefined)	6	-27%	77%	65%	-1%	5%
CCOC(=O)c1ccc(CNCc2ccccc2)cc1	-27	-6%	0%	49%	-6%	18%
Cc1nnc(Nc2ccc3c(c2)OCO3)c2ccccc12	-91*	-35%	?	82%	2%	25%
COC(=O)CN1C(=O)Nc2ccc(Br)cc2C1c1ccccc1 (centres undefined)	47	-16%	3.7µM*	-23%	10%	-15%
Cc1nc2ccc(NC(=O)c3nn(CC(C)C)c(=O)c4ccccc34)cc2s1	-62*	-19%	-2%	4%	20%	6%
CC[C@H](C)/C=C(C)/C=C/C(=O)Cc1cc(O)c(C)c(O)c1C=O	4	28µM*	?	?	-2%	?
CSc1nc(-c2ccc(Cl)cc2)nn1C(=O)c1ccccc1	?	-6%	1.3µM*	99%	-33%	0%
CC(C)C[C@H](N)c1nnc(S(=O)(=O)Cc2ccc(F)cc2)o1	.	1µM*	?	0%	-17%	8%
SMILES	HCMV inh	Sm TGR inh	Pf growth 96h	Pf growth 48h	SARS PLP yeast	HCV inh
Cc1cc(C)c(S(=O)(=O)Nc2ccc(O)cc2)c(C)c1	4	7%[11.4 µM]	-8%	.	10%	4%
CN(CC(=O)Nc1ccccc1Cl)C(=O)COC(=O)C1CCN(c2ccc(C(F)(F)F)cn2)CC1	-6	1%	58%	-6%	0%	8%
Cc1ccc(N2C(=O)C3CC(c4ccccc4)=C4C5C=CC(C6C(=O)N(c7ccc(C)cc7)C(=O)C56)C4C3C2=O)cc1 (centres undefined)	-24	6%	?	13µM*	-2%	4%
COc1ccc(CNC(=O)Cn2ccc3cc(S(=O)(=O)N4CCCC4)ccc32)c(OC)c1	4	0%	.	.	.	.
CCCCNC(=O)C(NC(=O)c1ccc(-c2ccccc2)cc1)C(=O)c1ccccc1 (centres undefined)	-81*	.	.	.	.	.
O=C(NCc1ccccn1)c1cc(-c2ccc(-c3ccccc3)cc2)nc2ccccc12	-94*	-8%	?	?	-42%	?
Cc1ccnc(NC(=O)C(Cc2ccccc2)NC(=O)c2ccccc2)c1 (centres undefined)	-11	5%	?	?	-2%	?
C=CCn1c(SCc2c(C)noc2C)nc2sc3c(c2c1=O)CCCCC3	-15	6%	.	1.9µM*	-12%	?
c1ccc2c(-c3[nH]ncc3CNCCCn3ncc4ccccc43)cccc2c1	?	-15%	12%	15µM*	0%	10µM*
Cc1cc(Oc2cc(NN3CCCCC3)c([N+](=O)[O-])cc2[N+](=O)[O-])c(C(=O)c2ccccc2)cc1Cl	-12	9%	8.3µM*	?	0%	-27%
O=C(CSc1nc(=O)[nH]c2c1CCCC2)Nc1ccccc1C(F)(F)F	85	4%	.	.	.	.
CCOc1ccccc1CN1CCNC(=O)C1CC(=O)N(C)C1CCOCC1 (centres undefined)	-23	?	10%	?	-2%	17%
O=C(/C=C/c1ccc(OCCCF)cc1)Nc1ccnc(-c2cccnc2)n1	-33	0%	?	10µM*	0%	?
COc1ccc(NC(=O)O/N=C/c2c(C)nn(C(C)(C)C)c2C)cc1	?	4%	281%	153%	-1%	-27%
Brc1ccc(CN2CCCc3nc(-c4ccccc4)ccc32)cc1	-81*	.	.	.	.	.
Cc1ccccc1CN1CCNC(=O)C1CC(=O)NC1CCCCCCC1 (centres undefined)	28	?	2.6µM*	?	-6%	4%
Cc1cccc(S(=O)(=O)NC(=O)C2(C)CCN2C(=O)CCC2CCCC2)c1 (centres undefined)	-32	.	.	.	.	.

High-throughput results as filed in PubChem.
